{"source": "the OligoGym collection", "data": [{"molecular_target": "TBC1D7", "test": "pooled miR-30 sensor sort-seq; sequence = guide strand", "conditions": "shRNA", "values": [{"sequence": "TAACTTCCCAGACTCCAGCTGA", "sensor-assay potency score (higher = more potent)": -0.346}, {"sequence": "TCAAGTATTGTTCAAACGCTTT", "sensor-assay potency score (higher = more potent)": -1.28}, {"sequence": "AAGAACACAATGCTCACTGTGG", "sensor-assay potency score (higher = more potent)": -0.247}, {"sequence": "TATCTTCTCTGCACTGTTCAGT", "sensor-assay potency score (higher = more potent)": 0.23}, {"sequence": "TTGCTCACGATCGCGTCTGAGC", "sensor-assay potency score (higher = more potent)": -1.01}]}, {"molecular_target": "TBPL2", "test": "pooled miR-30 sensor sort-seq; sequence = guide strand", "conditions": "shRNA", "values": [{"sequence": "TCTTGCTGCAAGTCGAGACTGC", "sensor-assay potency score (higher = more potent)": 0.000545}, {"sequence": "TACAATTCCACAACATTCTGAA", "sensor-assay potency score (higher = more potent)": 0.364}, {"sequence": "TAAGCAACACAATTCGTGGTTT", "sensor-assay potency score (higher = more potent)": -0.141}, {"sequence": "TTTTAGAATAGGATAGATGTTT", "sensor-assay potency score (higher = more potent)": -0.912}, {"sequence": "TTAAAATCGAGGAATCTGGCAG", "sensor-assay potency score (higher = more potent)": 0.087}, {"sequence": "ATAAGCAACACAATTCGTGGTT", "sensor-assay potency score (higher = more potent)": 0.695}, {"sequence": "ATTTTCTTGCTGCAAGTCGAGA", "sensor-assay potency score (higher = more potent)": -1.3}, {"sequence": "TATGACAGCAGCAAACCTCTTT", "sensor-assay potency score (higher = more potent)": -0.118}, {"sequence": "TTCCTGGGTAACTTCATCTGGT", "sensor-assay potency score (higher = more potent)": -0.0709}, {"sequence": "TACAGTGGAAACTATATTCTGT", "sensor-assay potency score (higher = more potent)": 0.659}, {"sequence": "TACAACTGGGCTGAACAGGGGA", "sensor-assay potency score (higher = more potent)": 0.181}]}]}
